This is an account of results in PubChem BioAssay (NCATS).

For assay [1], the target named is Nucleoprotein (Lymphocytic choriomeningitis virus (strain Armstrong)) (UniProt P09992). The assay can be described thus: qHTS for Inhibitors of the Functional Ribonucleoprotein Complex (vRNP) of Lymphocytic Choriomeningitis Arenaviruses (LCMV): LCMV Primary Screen - GLuc reporter signal (AID 1347086; calls by dose curve; further: nearly all actives have a fitted effect of over 70% in size; further: potency means the concentration at half of the fitted maximal effect). (qHTS replaces the single test concentration by a dilution series.)
Chain of Nucleoprotein (Lymphocytic choriomeningitis virus (strain Armstrong)) (P09992 whole entry, looked up): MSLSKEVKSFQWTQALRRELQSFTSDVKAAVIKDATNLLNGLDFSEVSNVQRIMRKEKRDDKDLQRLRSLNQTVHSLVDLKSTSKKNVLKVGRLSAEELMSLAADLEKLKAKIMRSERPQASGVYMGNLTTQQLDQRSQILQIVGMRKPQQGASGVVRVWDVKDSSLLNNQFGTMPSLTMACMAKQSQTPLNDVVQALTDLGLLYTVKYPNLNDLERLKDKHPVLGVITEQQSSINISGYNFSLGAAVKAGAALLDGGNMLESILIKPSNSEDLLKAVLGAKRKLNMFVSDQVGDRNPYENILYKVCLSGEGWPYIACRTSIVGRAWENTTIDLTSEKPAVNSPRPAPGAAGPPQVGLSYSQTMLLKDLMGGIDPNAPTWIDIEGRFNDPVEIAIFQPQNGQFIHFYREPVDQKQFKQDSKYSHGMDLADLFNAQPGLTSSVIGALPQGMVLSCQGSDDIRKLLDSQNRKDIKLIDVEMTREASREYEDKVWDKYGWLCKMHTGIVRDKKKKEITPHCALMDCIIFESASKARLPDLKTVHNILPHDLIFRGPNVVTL

The nature of assay [2]: qHTS of pediatric cancer cell lines to identify multiple opportunities for drug repurposing: Primary screen for TC32 cells (AID 1347089). Further: nearly all actives have a fitted effect of over 60% in size. Further: potency means the concentration at half of the fitted maximal effect. The method, boiled down: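 Luminescent CellTiter-Glo read-out of metabolically active TC32 cells after 48 h compound exposure. Primary: MIPE 11-point, 0.78 nM–46 µM; NPC 8-point, 0.59 nM–46 µM. Confirmatory: 11-point dilutions.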
The nature of assay [3]: qHTS of pediatric cancer cell lines to identify multiple opportunities for drug repurposing: Primary screen for DAOY cells (AID 1347090). Further: nearly all actives have a fitted effect of over 55% in size. Further: potency means the concentration at half of the fitted maximal effect. The method, boiled down:
(§1)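 Eight- or eleven-point concentration series, 48 h treatment at 37 degrees C in growth media; readout CellTiter-Glo luminescence. Potency and efficacy were taken from the concentration-response curves.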

The nature of assay [4]: qHTS of pediatric cancer cell lines to identify multiple opportunities for drug repurposing: Primary screen for SJ-GBM2 cells (AID 1347091). Further: potency means the concentration at half of the fitted maximal effect. The method, boiled down: as §1
Assay [5] can be described thus: qHTS of pediatric cancer cell lines to identify multiple opportunities for drug repurposing: Primary screen for A673 cells (AID 1347092). Further: nearly all actives have a fitted effect of over 45% in size. Further: potency means the concentration at half of the fitted maximal effect. An outline of the steps:
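A673 cells (500-1,000 cells/well in growth media) were pre-incubated 5 h at 37 degrees C, then exposed to compounds for 48 h. Viability was read as CellTiter-Glo luminescence; concentration-response curves came directly from the primary screen.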

The nature of assay [6]: qHTS of pediatric cancer cell lines to identify multiple opportunities for drug repurposing: Primary screen for BT-37 cells (AID 1347094). Further: potency means the concentration at half of the fitted maximal effect. The method, boiled down: (§2)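 Luminescence from CellTiter-Glo served as readout of metabolically active cells after 48 h compound exposure. Titrations: MIPE 11-point, from 0.78 nM; NPC 8-point, from 0.59 nM (final). Concentration-response curves came straight from the primary screen.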

The nature of assay [7]: qHTS of pediatric cancer cell lines to identify multiple opportunities for drug repurposing: Primary screen for NB-EBc1 cells (AID 1347095). Further: potency means the concentration at half of the fitted maximal effect. The method, boiled down: as §2
Assay [8] is described as follows: qHTS of pediatric cancer cell lines to identify multiple opportunities for drug repurposing: Primary screen for U-2 OS cells (AID 1347096). Further: nearly all actives have a fitted effect of over 50% in size. The method, boiled down: (§3)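 Cells (500-1,000/well) in growth media were settled 5 h at 37 degrees C, then given compounds for 48 h. Viability was read as CellTiter-Glo luminescence. Primary runs used MIPE at 11 points (0.78 nM-46 µM) and NPC at 8 points (0.59 nM-46 µM); follow-ups used 11 points.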

A short description of assay [9]: qHTS of pediatric cancer cell lines to identify multiple opportunities for drug repurposing: Primary screen for SK-N-SH cells (AID 1347098). Further: nearly all actives have a fitted effect of over 65% in size. Further: potency means the concentration at half of the fitted maximal effect. The method, boiled down:
(§4)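 Cells (500-1,000/well) rested 5 h, then received compounds for 48 h; metabolically active cells were measured by CellTiter-Glo luminescence. Final concentrations spanned up to 46 µM (MIPE, 11-point) or 0.59 nM-46 µM (NPC, 8-point) in primary screens, 11-point in follow-ups.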

The nature of assay [10]: qHTS of pediatric cancer cell lines to identify multiple opportunities for drug repurposing: Primary screen for NB1643 cells (AID 1347099). Further: nearly all actives have a fitted effect of over 50% in size. Further: potency means the concentration at half of the fitted maximal effect. An outline of the steps: as §2
Assay [11] can be described thus: qHTS of pediatric cancer cell lines to identify multiple opportunities for drug repurposing: Primary screen for LAN-5 cells (AID 1347100). Further: potency means the concentration at half of the fitted maximal effect. An outline of the steps:
as §3

Assay [12] can be described thus: qHTS of pediatric cancer cell lines to identify multiple opportunities for drug repurposing: Primary screen for BT-12 cells (AID 1347101). Further: nearly all actives have a fitted effect of over 25% in size. Further: potency means the concentration at half of the fitted maximal effect. The method, boiled down: as §4
A short description of assay [13]: qHTS of pediatric cancer cell lines to identify multiple opportunities for drug repurposing: Primary screen for Rh18 cells (AID 1347102). Further: nearly all actives have a fitted effect of over 65% in size. An outline of the steps: as §3
A short description of assay [14]: qHTS of pediatric cancer cell lines to identify multiple opportunities for drug repurposing: Primary screen for OHS-50 cells (AID 1347103). Further: nearly all actives have a fitted effect of over 40% in size. Further: potency means the concentration at half of the fitted maximal effect. An outline of the steps:
as §4

The nature of assay [15]: qHTS of pediatric cancer cell lines to identify multiple opportunities for drug repurposing: Primary screen for RD cells (AID 1347104). Further: nearly all actives have a fitted effect of over 55% in size. Further: potency means the concentration at half of the fitted maximal effect. An outline of the steps:
as §2

A short description of assay [16]: qHTS of pediatric cancer cell lines to identify multiple opportunities for drug repurposing: Primary screen for MG 63 (6-TG R) cells (AID 1347105). Further: nearly all actives have a fitted effect of over 50% in size. The method, boiled down: as §2
Assay [17] in a line: qHTS of pediatric cancer cell lines to identify multiple opportunities for drug repurposing: Primary screen for control Hh wild type fibroblast cells (AID 1347106).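 Further: series mostly up to about 46 µM; a drop in luminescence marks cytotoxicity and a rise apparent proliferation; nearly all actives have a fitted effect of over 55% in size.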 The method, boiled down: as §3
Assay [18] in a line: qHTS of pediatric cancer cell lines to identify multiple opportunities for drug repurposing: Primary screen for SK-N-MC cells (AID 1347093). Further: potency means the concentration at half of the fitted maximal effect. An outline of the steps:
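Metabolically active cells were quantified by ATP-dependent luminescence (CellTiter-Glo, 15 min at room temperature) following 48 h treatment. Cells had been plated at 500-1,000 per well and settled for 5 h beforehand.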

Assay [19] can be described thus: qHTS of pediatric cancer cell lines to identify multiple opportunities for drug repurposing: Primary screen for Saos-2 cells (AID 1347097). Further: nearly all actives have a fitted effect of over 40% in size. Further: potency means the concentration at half of the fitted maximal effect. The method, boiled down: as §2

SMILES strings stand for the structures. Results filed as inconclusive are left out. Activity calls are given as the source filed them. Unless noted, the call rests on the fitted dose curve; in most records, active means well fitted curve in the direction sought with a large enough effect; inconclusive means small, poorly fitted or top-dose-only effect, or another doubt; inactive means no such curve, though single readings can be large; an effect the other way counts as inactive or inconclusive.

In the case of `c1cc2ccc3cccc4ccc(c1)c2c34`, the Potency entry in assay [1], in assay [2], in assay [3], in [4], in [5] and in assay [6] was “inactive” each time. Further, the Potency result in [7], in [8], in [9], in [10], in assay [11] and in [12] was “inactive” in each case. For the same compound, the Potency result in assay [13], in assay [14], in assay [15], in [16] and in assay [17] was “inactive” throughout.

On to `CC(C)(O)C(=O)Nc1ccc([N+](=O)[O-])c(C(F)(F)F)c1`, for which the Potency result in assay [2], in [7], in assay [8], in assay [19] and in assay [13] was “inactive” in each case. The Potency in [3] is 18.7 µM (active); in [18], 0.935 µM (active); in assay [9] it was 24.1 µM (active); in assay [10] it was 5.9 µM (active); in [15], 29.6 µM (active).

On to `CC(=O)N(C)c1cccc(-c2ccnc3c(C(=O)c4cccs4)cnn23)c1`, for which the Potency result in assay [1], in assay [2], in [3], in assay [4], in [5] and in assay [18] was “inactive” each time. For the same compound, the Potency result in assay [6], in assay [7], in assay [8], in assay [19], in [10] and in assay [11] was “inactive” each time. Besides, the Potency result in assay [12], in assay [13], in assay [15], in [16] and in assay [17] was “inactive” throughout.

Turning to `Nc1ccc([N+](=O)[O-])cc1`, the Potency result in assay [2], in assay [3], in [5], in assay [18], in assay [6] and in [7] was “inactive” throughout. For the same compound, the Potency result in assay [8], in assay [19], in assay [9], in assay [10], in assay [11] and in assay [12] was “inactive” in each case. Also, the Potency entry in assay [13], in [16] and in assay [17] was “inactive” throughout.

Turning to `CC=C(C)C(=O)N[C@@H](c1ccccc1)[C@@H](O)C(=O)O[C@H]1C[C@@]2(O)[C@@H](OC(=O)c3ccccc3)[C@@H]3[C@]4(OC(C)=O)CO[C@@H]4C[C@H](O)[C@@]3(C)C(=O)[C@H](OC(C)=O)C(=C1C)C2(C)C`, the Potency is 0.0013 µM (active) in assay [2]; 0.0037 µM (active) in assay [3]; 0.001 µM (active) in assay [18]; 0.0132 µM (active) in [19]; 0.001 µM (active) in assay [11]. In addition, the Potency result in [8], in [13] and in assay [17] was “inactive” each time.

In the case of `Cn1cc(-c2ccc3nnc(Sc4ccc5ncccc5c4)n3n2)cn1`, the Potency entry in [1] is “inactive”.

For `C=C[C@@H]1CN2CCC1C[C@@H]2[C@@H](O)c1ccnc2ccccc12` (stereo partly specified), the Potency in assay [1] was 38.5 µM (active); in assay [5] it was 18.7 µM (active); in assay [18], 9.35 µM (active); in [19], 26.4 µM (active); in assay [9], 30.4 µM (active); in assay [10] it was 10.5 µM (active). The Potency in assay [14] is 30.6 µM (active). The Potency result in assay [2], in [8], in [16] and in assay [17] was “inactive” in each case.

Take `C[C@](O)(COc1ccc(C#N)cc1)C(=O)Nc1ccc(C#N)c(C(F)(F)F)c1`: the Potency result in assay [2], in assay [8], in assay [13], in assay [16] and in [17] was “inactive” throughout. For the same compound, the Potency is 23.5 µM (active) in [10] and 27.3 µM (active) in [14].

Consider `CCN(CC)c1ccc(C(=C2C=CC(=[N+](CC)CC)C=C2)c2cc(S(=O)(=O)O)ccc2S(=O)(=O)[O-])cc1`, for which the Potency entry in assay [1] is “inactive”.

Regarding `CCOC(=O)c1c(C(C#N)=CN)c2ccc(Cl)c(Cl)c2n1C`, the Potency result in assay [1], in assay [2], in assay [5], in assay [6], in [8] and in [11] was “inactive” each time. Moreover, the Potency entry in [12], in assay [13], in [14] and in assay [17] was “inactive” throughout. Besides, the Potency in [18] was 18.7 µM (active).

Consider `O=c1[nH]nc(Sc2ncc([N+](=O)[O-])s2)n1-c1ccc2c(c1)OCCO2`, for which, in [1], the Potency result was “inactive”.

Take `CC(C)(C)c1cc(C=C(C#N)C#N)cc(Br)c1O`: the Potency result in assay [2], in [8], in assay [13] and in assay [17] was “inactive” each time. Also, the Potency is 2.64 µM (active) in assay [4], 4.69 µM (active) in [7] and 4.69 µM (active) in assay [10].

As for `Nc1ccc(N=Nc2ccccc2)cc1`, the Potency entry in [1], in assay [19] and in assay [17] was “inactive” throughout. Besides, in assay [11], the Potency is 38.6 µM (active).

Take `COc1ccc(CC2NCCc3cc(OC)c(OC)cc32)cc1OC` (stereo unspecified): the Potency result in [1], in assay [2], in assay [3], in assay [4], in assay [6] and in [8] was “inactive” throughout. In addition, the Potency entry in [19], in [9], in assay [11], in [12], in assay [13] and in assay [16] was “inactive” each time. Besides, the Potency result in [17] is “inactive”.

As for `O=S(=O)(F)Cc1ccccc1`, the Potency result in assay [1], in assay [2], in assay [3], in assay [4], in assay [7] and in assay [8] was “inactive” throughout. In addition, the Potency result in assay [19], in assay [9], in assay [10], in assay [11], in assay [12] and in assay [13] was “inactive” each time. Moreover, the Potency entry in assay [14], in assay [15] and in assay [17] was “inactive” throughout.

For the compound `COc1cc2c(cc1OC)[C@@H]1C(=O)c3ccc4c(c3O[C@@H]1CO2)C=CC(C)(C)O4`, the Potency in assay [1] is 0.243 µM (active).

Consider `Cc1c(C(=O)Nc2cccc(C(F)(F)F)c2)cc(-c2ccccc2)n1CCCN1CCOCC1`, for which the Potency result in [2] and in assay [17] was “inactive” in each case. Moreover, the Potency in [4] is 18.7 µM (active); in assay [18] it was 13.2 µM (active); in [6] it was 27.3 µM (active); in assay [7], 18.7 µM (active); in assay [19], 18.7 µM (active); in assay [9], 24.1 µM (active). The Potency in [10] was 23.5 µM (active); in [11], 18.7 µM (active); in assay [15] it was 18.7 µM (active).

For `C=CCON=C(C[C@H]1O[C@@H]2O[C@]3(C)CC[C@@H]4[C@H](C)CC[C@@H]([C@H]1C)[C@@]24OO3)[C@H]1O[C@@H]2O[C@]3(C)CC[C@H]4[C@H](C)CC[C@@H]([C@@H]1C)[C@@]24OO3`, the Potency is 0.372 µM (active) in assay [4]; 0.332 µM (active) in assay [18]; 0.432 µM (active) in assay [6]; 0.372 µM (active) in [7]; 0.833 µM (active) in assay [10]; 0.469 µM (active) in assay [11]. For the same compound, in assay [12], the Potency is 0.344 µM (active). The Potency result in assay [8], in [19], in assay [9] and in assay [17] was “inactive” each time.
